40 compounds from PubChem BioAssay (Tox21) can be followed below.

Records with an inconclusive call do not appear. Calls of active or inactive are those of the source. Calls come from the whole dose curve; as a rule, active = well fitted activation curve with a large enough effect in the signal ratio in the repeat runs, with a control signal flat (not every such curve was filed as active); inconclusive = weak or mixed curves; inactive = flat fitted curve, though single readings scatter; the % refers to the signal ratio.

The nature of the assay: qHTS assay for small molecule activators of the heat shock response signaling pathway (AID 743210). Particulars: HeLa HSE-bla reporter, beta-lactamase ratio, 5 h; series mostly up to 62.6 µM. An excerpt: U.S. Tox21 Program National Center for Advancing Translational Sciences [NCATS] NIH Chemical Genomics Center [NCGC] U.S. Environmental Protection Agency [EPA] National Institutes of Environmental Health Sciences [NIEHS] National Toxicology Program [NTP] U.S. Food and Drug Administration [FDA] Tox21 Assay Overview: Various chemicals, environmental and physiological stress conditions may lead to the activation of heat shock response/ unfolded protein response (HSR/UPR). There are three heat shock transcription factors (HSFs) (HSF-1, -2, and -4) mediating transcriptional regulation of the human HSR. To identify the compounds that activate HSR signaling, HSE-bla HeLa cell line (Invitrogen, Carlsbad, CA, USA) containing a beta-lactamase reporter gene under the control of the heat shock response elements was used to screen the Tox21 10K compound library.
Tox21 Assay Protocol Summary: The CellSensor HSE-bla HeLa cells (Invitrogen, Carlsbad, CA, USA) were dispensed at 1500 cells/6uL/well into 1536-well black wall/clear bottom plates using a Multidrop combi (Thermo Fisher Scientific, Waltham, MA) dispenser. After the assay plates were incubated at 37 C and 5% CO2 overnight, 23 nL of compounds dissolved in DMSO, positive controls or DMSO only was transferred to the assay plate by a Pintool station (Kalypsys, San Diego, CA). The plates were incubated at 37 C for 5 h. After 1 uL of LiveBLAzerTM B/G FRET substrate was added using a Flying Reagent Dispenser (Beckman Coulter, Indianapolis, IN, USA), the plates were incubated at room temperature for 2.5 h, and fluorescence intensity was measured by an Envision plate reader (PerkinElmer, Shelton, CT).
`CCCCCCCCCCCCCCCCC`: the result was inactive.
The entry for `COc1ccc2c(c1)CCCC2=O` is “inactive”.
The result for `CCN(CC)CCOCCOC(=O)C1(c2ccccc2)CCCC1` reads “inactive”; that for `Oc1ccc(C2CNCCc3c2cc(O)c(O)c3Cl)cc1` (stereo not given), “inactive”; that for `FC1(F)C(F)(F)C(F)(F)C2(F)C(F)(F)C(F)(F)C(F)(F)C(F)(F)C2(F)C1(F)F` (stereo not given), “inactive”.
The entry for `C=C(C)C(=O)OCCCCCCCC(C)C` is “inactive”; for `O=C(O)CCCl` it is “inactive”; for `Cc1ccc(C#N)cc1` it is “inactive”.
For the compound `CC(=O)N(CC(O)CO)c1c(I)c(C(=O)NCCO)c(I)c(C(=O)NCC(O)CO)c1I` (stereo not given), the outcome was inactive.
As to `CC(C)(CC(=O)O)C(=O)O`, the outcome was inactive.
Take `N=C(N)c1ccc2cc(OC(=O)c3ccc(N=C(N)N)cc3)ccc2c1`: the outcome was inactive.
The entry for `C=C(C)CS(=O)(=O)O` is “inactive”; for `CC(C)CCCC(C)N` (stereo not given) it is “inactive”.
The entry for `CN(C)CCCN1c2ccccc2CCc2ccc(Cl)cc21` is “inactive”; for `C=C1CC[C@H]2C[C@@H]1C2(C)C` it is “inactive”; for `O=C1OC(=O)C2CCCCC12` (stereo not given) it is “inactive”.
The entry for `OC[C@]1(O)OC[C@@H](O)[C@H](O)[C@@H]1O` is “inactive”.
`CC(=O)Nc1ccc(S(N)(=O)=O)cc1`: the result was inactive.
The entry for `O=C[C@H](O)[C@@H](O)[C@H](O)[C@H](O)CO` is “inactive”.
The result for `CC(C)NCCCC1(C(N)=O)c2ccccc2-c2ccccc21` reads “inactive”; that for `CCCCC/C=C\CCC=O`, “inactive”.
As for `CCCN(CCC)CCc1cccc2c1CC(=O)N2`, the result was inactive.
As for `CCC(=O)OC(C)c1ccccc1` (stereo not given), the outcome was inactive.
The result for `COC(=O)NN` reads “inactive”.
The result for `COC(=O)c1ccc(C)cc1C1=NC(C)(C(C)C)C(=O)N1` (stereo not given) reads “inactive”; that for `c1cnc(N2CCN(Cc3ccc4c(c3)OCO4)CC2)nc1`, “inactive”; that for `CC(C)(O)C(=O)c1ccccc1`, “inactive”.
The entry for `O=C1CCCCCCCCCCCN1` is “inactive”; for `C[N+](C)(C)CC(O)CC(=O)[O-]` (stereo not given) it is “inactive”.
Turning to `O=C1CCCN1C1CCCCC1`, the outcome was inactive.
The entry for `CCCC(=O)O[C@]1(C(=O)CO)CC[C@H]2[C@@H]3CCC4=CC(=O)CC[C@]4(C)[C@H]3[C@@H](O)C[C@@]21C` is “inactive”; for `CCN1CCC[C@H]1CNC(=O)c1c(O)c(Cl)cc(Cl)c1OC` it is “inactive”.
The result for `CC[N+](C)(C)c1cccc(O)c1` reads “inactive”; that for `CCOC(=O)Nc1ccc(NCc2ccc(F)cc2)nc1N`, “inactive”; that for `Cc1ccc(Cl)cc1Cl`, “inactive”.
Consider `COC(=O)c1cc(C(=O)OC)cc(S(=O)(=O)O)c1`, for which the result was inactive.
The entry for `CN1CCCC1` is “inactive”; for `CO[Si](CCCOCC1CO1)(OC)OC` (stereo not given) it is “inactive”; for `CCCCOCCOCCOCCCC` it is “inactive”.
The result for `C=CCOCC(CC)(CO)COCC=C` reads “inactive”.
